About 1,000 (0.29%) of roughly 340,000 compounds were called active. No stated cut-off is given here; in the data, inconclusive means inhibition above about 27% without an active follow-up result; inactive means below that. The list is a sample of the results. Results with a measured potency or affinity are listed apart.

What is called inhibition is the relative decrease from the control value, in per cent.

A short description of the experiment: NS1A inhibition, H1N1 influenza, cell based functional assay (AID 504329). As to conditions: percent inhibition, at 12.5 µM, stronger effect = higher value.
As to `O=C(c1cccc(S(=O)(=O)N2CCOCC2)c1)N(Cc1ccco1)Cc1cccs1`, the inhibition was 4.9% (inactive).

Regarding `Oc1ccccc1C=Nc1ccccc1-c1nc2ccccc2[nH]1`, the inhibition is 41.1% (inactive).

For `Oc1ccccc1C=Nc1cccc2ccccc12`, the inhibition was -4.35% (inactive).

Take `Cc1ccc(Nc2cc(C)nc3c(C)cccc23)cc1`: the inhibition is -2.9% (inactive).

Turning to `O=S(=O)(NCc1cc(-c2ccccc2Cl)no1)c1ccc(Cl)cc1`, the inhibition is 0.63% (inactive).

With `COc1ccc(CNc2nc3nc(C)cc(C)n3n2)cc1`, the inhibition is 1.24% (inactive).

As for `CSc1ncccc1C(=O)Nc1cccc(S(=O)(=O)N2CCCC2)c1`, the inhibition is -2.85% (inactive).

For the molecule `O=C(COC(=O)c1ccccc1O)NNC(=O)c1ccc(Br)cc1`, the inhibition was 7.27% (inactive).

On to `O=C(C1CCN(Cc2nc(Cc3cccc(F)c3)no2)CC1)N1CCOCC1`, for which the inhibition was 7.26% (inactive).

As for `Cc1nnc2sc(SCc3ccc(Cl)cc3)nn2c1=O`, the inhibition was -5.29% (inactive).

Turning to `Cc1nnc2sc(SCC(=O)Nc3nccs3)nn2c1=O`, the inhibition was -3.22% (inactive).

As for `Cc1cccc(CSc2nn3c(=O)c(C)nnc3s2)c1`, the inhibition was -3.29% (inactive).

Turning to `Cc1nnc2sc(SCC(=O)Nc3ccc(Br)cc3)nn2c1=O`, the inhibition was 24.3% (inactive).

For the molecule `Cc1ccc(NC(=O)CSc2nn3c(=O)c(C)nnc3s2)cc1Cl`, the inhibition was 12.2% (inactive).

On to `Cc1nnc2sc(SCc3cccc(Cl)c3)nn2c1=O`, for which the inhibition is 2.99% (inactive).

Turning to `C=CC(C)(C)c1c(O)c(CC=C(C)C)c(O)c2c(=O)c3ccc(O)c(O)c3oc12`, the inhibition is 4.4% (inactive).

`O=C(Cc1cccc(C(F)(F)F)c1)OCC(=O)N1CCN(S(=O)(=O)c2ccc(Cl)cc2)CC1`: the inhibition was -3.3% (inactive).

`CCOc1ccc(NC(=O)C2CCCN2C(=O)NC2CCCCC2)cc1` (stereo not given): the inhibition was 3.03% (inactive).

For `Cc1ccc2cc(CCNC(=O)C3CCCC3)c(=O)[nH]c2c1`, the inhibition was 9.32% (inactive).

With `CCC(C)(C)NC(=O)C(c1ccc(OC)cc1)N(C(=O)CCC(=O)Nc1cc(C)on1)c1ccc2c(c1)OCCO2` (stereo not given), the inhibition was -4.61% (inactive).

In the case of `CNC(=O)c1[nH]cnc1C(=O)Nc1cccc(C)c1`, the inhibition was -8.44% (inactive).

For the molecule `COc1ccc(OCC(=O)Nc2ccc3c(c2)nc(CCn2ccccc2=O)n3C)cc1`, the inhibition is 5.24% (inactive).

For `O=C(c1ccc(-c2ccccc2)cc1)N1CCN(c2ncccn2)CC1`, the inhibition was 20.6% (inactive).

Consider `CN1CCN(C(=O)c2ccc3ccccc3c2)CC1`, for which the inhibition is -18.4% (inactive).

For `Cc1cc(N2CCN(C)CC2)nc(-c2ccccc2O)n1`, the inhibition is 8.33% (inactive).

On to `CC(C)(C)c1ccc(C(=O)N2CCNCC2)cc1`, for which the inhibition is -7.49% (inactive).

For `CN1CCN(C(=O)c2ccc3nc(-c4ccccc4)c(-c4ccccc4)nc3c2)CC1`, the inhibition is -4.76% (inactive).

Consider `Oc1cc(-c2ccc(N3CCCCC3)nc2)cc2cccnc12`, for which the inhibition was -0.13% (inactive).

As to `Cc1[nH]c2ccccc2c1C(=O)C(=O)N1CC(C)OC(C)C1` (stereo not given), the inhibition is -0.55% (inactive).

For the molecule `COc1ccc(NC(=O)CN(C)C(=O)C2CSC3(C)CCC(=O)N23)cc1` (stereo not given), the inhibition was -5.66% (inactive).

In the case of `O=C(CCNC(=O)N1CC(=O)Nc2ccccc21)Nc1ccc(Cl)cc1`, the inhibition is -4.42% (inactive).

As to `Cc1cc(C(=O)NN)c2cc(Br)ccc2n1`, the inhibition is -10.8% (inactive).

`O=C(c1ccc(F)cc1F)N1CCC(N2CCC(C(=O)N3CCOCC3)CC2)CC1`: the inhibition is 4.56% (inactive).

As to `CCOC(=O)C(=O)Nc1ccccc1C(=O)NCc1ccccc1`, the inhibition is -18.5% (inactive).

Consider `CC(C)Cn1cnc2c(c1=N)C(c1ccccc1)C1=C(CC(C)(C)CC1=O)O2` (stereo not given), for which the inhibition was 0.81% (inactive).

As for `COc1ccc(C2C(C(=O)c3ccccc3)N3c4ccccc4C=CC3C2[N+](=O)[O-])cc1` (stereo not given), the inhibition is -12.1% (inactive).

`O=C(c1ccco1)[C@@H]1[C@@H]2C(=O)N(c3ccc(F)cc3)C(=O)[C@@H]2[C@H]2C=Cc3ccccc3N21`: the inhibition is 0.66% (inactive).

For the molecule `Cc1cc(C)cc(N2C(=O)CCN(Cc3ccccc3)C2=O)c1`, the inhibition is 0.48% (inactive).

`CC1=NN(c2ccccc2)C(=O)/C1=C\C=C1\N(C)c2ccccc2C1(C)C`: the inhibition is 25.6% (inactive).

On to `CC1=NN(c2ccccc2)C(=O)/C1=C/c1ccc(Cl)cc1`, for which the inhibition was 4.56% (inactive).

`Cc1c(N=C/C=C2\N(C)c3ccccc3C2(C)C)c(=O)n(-c2ccccc2)n1C`: the inhibition was 1.39% (inactive).

As for `CC1=NN(c2ccccc2)C(=O)/C1=C/C=C/c1ccccc1`, the inhibition was 9.01% (inactive).

On to `CC1=NN(c2ccccc2)C(=O)/C1=C/c1cccc(C)c1`, for which the inhibition was -0.71% (inactive).

As for `CC1=NN(c2ccccc2)C(=O)/C1=C/C=C/C=C/N(C)C`, the inhibition was 22.1% (inactive).

As for `CC1=NN(c2ccccc2)C(=O)/C1=C/N(C)C`, the inhibition was 12.1% (inactive).

`CC1=NN(c2ccccc2)C(=O)/C1=C/c1cccs1`: the inhibition is 24.1% (inactive).

With `CC(=O)Nc1cc(C)c2nc(NC(C)=O)sc2c1`, the inhibition was 8.68% (inactive).

Turning to `Cc1cc(C)c2nc(N3CCCC(C(=O)NC4CCCC4)C3)sc2c1` (stereo not given), the inhibition is 1.03% (inactive).

Regarding `CN(CC(=O)Nc1c(Cl)cccc1Cl)C(=O)CCC1CCCC1`, the inhibition was -7.47% (inactive).

On to `CCOc1ccc(OCCC(=O)OCC(=O)NCc2ccccc2)cc1`, for which the inhibition is 4.79% (inactive).

Regarding `Cc1nc2ccccc2c2oc(C(=O)N3CCc4ccccc4C3)cc12`, the inhibition is 14.6% (inactive).

Regarding `COc1ccccc1C(=O)NC(=O)COC(=O)c1ccc(Cl)cc1[N+](=O)[O-]`, the inhibition is 11.3% (inactive).

Regarding `O=C(N/N=C\C=C\c1ccc2c(c1)OCO2)C1COc2ccccc2O1` (stereo not given), the inhibition is -2.03% (inactive).

`Cc1ccc(N2C(=O)NC(=O)/C(=C\C=C\c3ccco3)C2=O)cc1`: the inhibition is -8.27% (inactive).

For `CN1/C(=C\C=C2C(=O)NC(=O)NC2=O)C(C)(C)c2ccccc21`, the inhibition was -3.94% (inactive).

As for `O=C1NC(=O)N(c2ccccc2)C(=O)/C1=C/C=C/c1ccco1`, the inhibition was -5.11% (inactive).

Consider `CN1/C(=C\C=C2C(=O)NC(=S)NC2=O)C(C)(C)c2ccccc21`, for which the inhibition was 6.82% (inactive).

With `O=C1CC(N2C(=O)/C(=C/C=C/c3ccccc3)SC2=S)C(=O)N1c1ccccc1` (stereo not given), the inhibition was 7.39% (inactive).

On to `COC(=O)CC1=NN(c2ccccc2)C(=O)/C1=C\c1ccc(OC)cc1`, for which the inhibition is 3.36% (inactive).

Regarding `CCOC(=O)CC1=NN(c2ccccc2)C(=O)/C1=C\c1ccc(OC)cc1OC`, the inhibition was 17.9% (inactive).

On to `O=C(O)c1ccc(N2C(=O)/C(=C/C=C/c3ccccc3)SC2=S)cc1`, for which the inhibition was -0.2% (inactive).

`Cc1ccc(S(=O)(=O)CCC(=O)OC2CC(C)OC2=O)cc1` (stereo not given): the inhibition is -7.36% (inactive).

As to `C=CCOc1ccc(Br)cc1/C=C1\NC(=S)N(C(C)=O)C1=O`, the inhibition is 5.35% (inactive).

`O=C(O)CP(=O)(c1ccccc1)c1ccccc1`: the inhibition was -20.8% (inactive).

As to `O=C(NC1CC1)C1CSC(c2cccnc2)=N1` (stereo not given), the inhibition is -5.68% (inactive).

As for `COC(=O)CNC(=O)CNC(=O)c1nn(-c2ccc(OC)c(Cl)c2)c(=O)c2ccccc12`, the inhibition is -9.13% (inactive).

Take `Cc1ccc(S(=O)(=O)c2nc(NCCN(C)C)sc2Cl)cc1`: the inhibition was 3.06% (inactive).

For `CCOC(=O)C1=C(C(=O)OCC)N(Cc2ccccc2)CCC1=O`, the inhibition was -3.47% (inactive).

On to `Cc1ccc(/C=N/NC(=O)C(C)NC(=O)c2ccccc2)cc1` (stereo not given), for which the inhibition was -0.33% (inactive).

As to `CCC(C)NC(=O)CSc1nc2ccccc2c(=O)n1-c1c(C)n(C)n(-c2ccccc2)c1=O` (stereo not given), the inhibition was -0.57% (inactive).

With `Fc1ccccc1CSc1nnc(-c2cnccn2)n1Cc1ccco1`, the inhibition is -1.61% (inactive).

As to `O=C(NCCc1ccccc1)c1cc(-c2ccccc2)c(N2CCOCC2)s1`, the inhibition is 1.49% (inactive).

As to `CCCNC(=O)c1cc(-c2ccccc2)c(N2CCCCC2)s1`, the inhibition was -16.7% (inactive).

Take `CNc1cccnc1C=NNC(N)=S`: the inhibition is 17.7% (inactive).

For the molecule `NC(=S)N/N=C\c1c2ccccc2cc2ccccc12`, the inhibition was 8.41% (inactive).

With `NC(=S)N/N=C/c1c(O)ccc2ccccc12`, the inhibition was -3.38% (inactive).

For the molecule `Cn1cc(/C=N/NC(N)=S)c2ccccc21`, the inhibition was -12.5% (inactive).

As for `CC(=O)n1cc(/C=N/NC(N)=S)c2ccccc21`, the inhibition was -5.48% (inactive).

With `Cc1[nH]c2ccccc2c1/C=N/NC(N)=S`, the inhibition was 5.2% (inactive).

As to `O=C(Nc1ccccc1)c1ccc(S(=O)(=O)NCc2cccnc2)cc1`, the inhibition is 10.4% (inactive).

In the case of `CCn1c(SCC(=O)Nc2nc(-c3ccccc3)cs2)nc2c1c(=O)n(C)c(=O)n2C`, the inhibition was 4.76% (inactive).

Take `Cc1ccccc1-c1n[nH]c(=S)n1/N=C/C=C/c1ccco1`: the inhibition is -17.6% (inactive).

With `CNC(=O)Cn1nc(-c2ccc(C)c(S(=O)(=O)N(C)C)c2)c2ccccc2c1=O`, the inhibition is -13.6% (inactive).

As for `O=C1C(Nc2ccccc2)=C(N2CCCCC2)C(=O)c2ccccc21`, the inhibition is 15.3% (inactive).

Consider `CC(=O)N(C)C1=C(N2CCOCC2)C(=O)c2ccccc2C1=O`, for which the inhibition is 1.43% (inactive).

In the case of `CC(=O)N(C1=C(N2CCOCC2)C(=O)c2ccccc2C1=O)c1ccc(C(=O)O)cc1`, the inhibition is 0.48% (inactive).

For the molecule `COc1ccccc1NC1=C(N2CCCCC2)C(=O)c2ccccc2C1=O`, the inhibition was -0.23% (inactive).

With `O=C(Nc1ccc(OC(F)F)cc1)c1cc(S(=O)(=O)N2CCOCC2)ccc1F`, the inhibition was -7.89% (inactive).

As for `COCc1c(C(=O)OCC(=O)N(C)C2CCS(=O)(=O)C2)oc2ccccc12` (stereo not given), the inhibition is -9.04% (inactive).

Turning to `Cc1ccccc1NC(NC(=O)c1cccnc1)C(Cl)(Cl)Cl` (stereo not given), the inhibition was -5.69% (inactive).

As to `Cc1ccc(S(=O)(=O)/N=C2\C=C(NS(=O)(=O)c3ccccc3)C(=O)c3ccccc32)cc1`, the inhibition was 8.43% (inactive).

On to `Cc1ccc(S(=O)(=O)Nc2ccc(N=Nc3ccc(O)cc3)cc2)cc1`, for which the inhibition is 4.71% (inactive).

Consider `COCCC(=O)N1CCC(Oc2ccc(C(=O)NC3CCOC(C)(C)C3)cc2)CC1` (stereo not given), for which the inhibition is 5.89% (inactive).

On to `O=C1C(=O)c2ccc(-c3ccccc3)cc2-c2ccccc21`, for which the inhibition was -3.6% (inactive).

Regarding `O=C1C(=O)c2ccccc2-c2ccccc21`, the inhibition is 5.48% (inactive).

The values above are taken from PubChem BioAssay AID504329 (Southern Research Specialized Biocontainment Screening …, 2011).
